From PubChem BioAssay (NCATS)
Results filed as inconclusive are left out. Calls of active or inactive are those of the source. Unless noted, the call rests on the fitted dose curve; in most records, active means well fitted curve in either direction with a large enough effect (not every such curve was filed as active); inconclusive means small, poorly fitted or top-dose-only effect, or another doubt; inactive means flat fitted curve, though single readings scatter.

How the values were obtained:
[1] = AP1 Signaling Pathway (AID 357); conditions: ME-180 AP-1-bla reporter, EGF-induced, beta-lactamase ratio, 5 h; at 17.2 µM (top of the series) unless noted;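 further: ME-180 reporter cells stimulated with EGF at its EC50 level; on the % scale 0 is the no-effect control and ±100 the full control effect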
In short: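 Titration-series screen for positive or negative modulators of EC50 EGF-induced signaling in ME-180 cells carrying an AP-1-driven beta-lactamase reporter. After 5 hours at 37 degrees Celsius, CCF4 460nm/530nm emission ratio gave %Activity; AC50 values derived.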

[2] = NFAT Signaling Pathway (AID 444); conditions: Jurkat NFAT-bla M1, carbachol, beta-lactamase ratio, 5 h; at 17.2 µM (top of the series) unless noted;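 further: carbachol stimulus at about its EC50 of 1 µM final; on the % scale 0 is the no-effect control and ±100 the full control effect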
In short: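 Jurkat cells with NFAT-driven β-lactamase reporter and co-expressed M1 receptor, stimulated with carbachol (final 1 uM, ~EC50), compound titration, 5 h at 37 °C. CCF4 loaded 1 h at RT; 460/530 nm ratio gave %activity and AC50.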

[3] = Stat Signaling Pathway (AID 446);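 further: ME-180 cervical cancer cells given 40 pM IL-6 alongside compound; SIE-controlled beta-lactamase reporter measured as 460/530 nm FRET emission ratio; on the % scale 0 is the no-effect control and ±100 the full control effect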
In short: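 Compound effects on IL-6-induced STAT reporter activity were measured in ME-180 cells. After overnight culture, cells were co-treated with 40 pM IL-6 for 5 hrs before beta-lactamase substrate loading at room temperature.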

[4] = target: Glucocorticoid receptor (Homo sapiens) (UniProt P04150); test: GR-GFP Redistribution (AID 450;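 active means compounds whose dose series gives a full or clear partial fitted curve of increased nuclear translocation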; further: potency means the concentration at half of the fitted maximal effect); conditions: U2OS GR-GFP nuclear translocation, laser cytometry, 2 h
[5] = target: Cytochrome P450 1A2 (Homo sapiens) (UniProt P05177); test: p450-cyp1a2 (AID 410; calls by dose curve;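 further: -100% = full effect of reference inhibitor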)
In short: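 O-Demethylation of luciferin 6' methyl ether by human CYP1A2 is monitored as luciferase luminescence. Substrate sits at Km (100uM); enzyme is 20nM. Values are scaled to 57 uM furafylline as maximal inhibition.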

[6] = target: Mitogen-activated protein kinase 10 (Mus musculus) (UniProt Q61831); test: JNK3 AlphaScreen Assay (AID 530);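 further: kinase came from lysate of stimulated human HepG2 cells; signal reports phosphorylation of biotinylated GST-cJun 1-79 at Ser73 with 10 µM ATP; on the % scale 0 is the no-effect control and ±100 the full control effect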
In short: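 Activity was read by AlphaScreen after JNK3-containing HepG2 lysate (cytokine pre-activated) phosphorylated biotinylated GST-cJun with 10 uM ATP at room temperature. Phospho-Ser73 cJun antibody with Protein-A acceptor beads provided detection.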

[7] = target: 3',5'-cyclic-AMP phosphodiesterase 4B (Homo sapiens) (UniProt Q07343); test: qHTS Assay for Inhibitors of PDE-IV (AID 607; active means well fitted activation curve with a large enough effect in the main read-out, with a control signal flat, not every such curve was filed as active; further: % of control where 0% means no effect)
In short: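 ACTOne HEK293 cells carry a modified cAMP-gated CNG channel and express endogenous PDE4; plated 1000 cells/well, compounds up to 22.9 uM final. Membrane-potential dye fluorescence (ex 535/em 590) was read; parental cells received 10 uM forskolin + 100 uM RO 20-1724.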

[8] = qHTS Assay for Identification of Small Molecule Antagonists for NFkB Signaling Pathway (AID 895; active means well fitted inhibition curve with a large enough effect in the signal ratio, with a control signal flat, not every such curve was filed as active; the % refers to the signal ratio; further: on the % scale 0 is the no-effect control and ±100 the full control effect)
In short: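 ME-180 NFkB-bla cells (beta-lactamase under NFkB response element), plated overnight, treated with compound then 10 pM TNF alpha (about EC50) for 5 hrs at 37 C. LiveBLAzer FRET read at 460/530 nm emission, 405 nm excitation.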

[9] = qHTS Assay for Identification of Small Molecule Agonists for Thrombopoietin (TPO) Signaling Pathway (AID 917; active means well fitted curve in the direction sought with a large enough effect; an effect the other way counts as inactive or inconclusive; further: on the % scale 0 is the no-effect control and ±100 the full control effect)
In short: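 Quantitative HTS for pathway activators: compounds were pin-transferred onto IL-3-starved Ba/F3 cells expressing human TPO receptor, TPO was added at its EC50 (26 pM final), and after 24 hrs at 37 C reporter luciferase was measured.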

[10] = target: Pyruvate kinase (Leishmania mexicana) (UniProt Q27686); test: qHTS Validation Assay for Inhibitors of Leishmania Mexicana Pyruvate Kinase (AID 945; active means well fitted curve in the direction sought with a large enough effect; an effect the other way counts as inactive or inconclusive;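 further: 0% = DMSO only neutral control wells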)
In short: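 The enzyme is a highly purified E451W mutant of LmPYK used at 0.2 nM. It converts 0.5 mM PEP and 0.1 mM ADP over 1 h at room temperature; product ATP is quantified by luciferase luminescence relative to DMSO controls.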

[11] = target: Pyruvate kinase PKM (Homo sapiens) (UniProt P14618); test: qHTS Assay for Activators of Human Muscle Pyruvate Kinase (AID 954; active means well fitted curve in the direction sought with a large enough effect, not every such curve was filed as active;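 further: 0% = uninhibited enzyme and -100% = no enzyme or full thiadiazolimine inhibition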)
In short: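 A coupled luminescent readout tracked ATP made from ADP by purified PKM2. Final conditions included 0.1 nM enzyme, PEP and ADP at 0.5 and 0.1 mM, pH 7.2 imidazole buffer with BSA, and a one-hour room-temperature reaction.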

[12] = target: Alpha-galactosidase (Coffea arabica) (UniProt Q42656); test: Counterscreen for Glucocerebrosidase Inhibitors: qHTS Assay for Coffee Bean alpha-Galactosidase at pH 4.5 (AID 957; active means well fitted curve in the direction sought with a large enough effect; an effect the other way counts as inactive or inconclusive;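 further: plate controls were enzyme alone for no effect and no enzyme for full effect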)
In short: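 Enzyme is added first (2 nM final), then compounds titrated from 0.7 nM to 77 uM, then 80 uM 4-methylumbelliferyl alpha-D-galactopyranoside; after 20 min at room temperature a pH 10 NaOH/glycine stop precedes fluorescence reading at 365/440 nm.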

[13] = target: Alpha-galactosidase A (Homo sapiens) (UniProt P06280); test: Counterscreen for Glucocerebrosidase Inhibitors: qHTS Assay for Human alpha-Galactosidase at pH 4.5 (AID 992; active means well fitted curve in the direction sought with a large enough effect; an effect the other way counts as inactive or inconclusive; further: 0% is about no effect)
In short: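 Citrate buffer pH 4.5, Tween-20 0.005%. Enzyme 2 nM, substrate 80 uM, 20 min RT. Stop pH 10. Fluorescence Ex 365/Em 440. AC50 by Hill fit.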

[14] = target: alpha-glucosidase (Oryza sativa, rice) (UniProt Q653V4); test: Counterscreen for Glucocerebrosidase Inhibitors: qHTS Assay for Rice alpha-Glucosidase at pH 5.0 (AID 997; active means well fitted curve in the direction sought with a large enough effect; an effect the other way counts as inactive or inconclusive;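 further: 0% = full activity with enzyme and -100% = basal without enzyme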)
In short: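 Endpoint fluorogenic assay at pH 5.0: compounds (0.7 nM to 77 uM) titrated against 4 nM rice enzyme and 400 uM 4-MU-alpha-glucoside for 20 min at room temperature; NaOH/glycine stop, read ex 365/em 440 nm, Hill-fitted AC50.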

[15] = target: Alpha-galactosidase (Coffea arabica) (UniProt Q42656); test: Counterscreen for Glucocerebrosidase Inhibitors: qHTS Assay for Coffee Bean alpha-Galactosidase at pH 5.9 (AID 998; active means well fitted curve in the direction sought with a large enough effect; an effect the other way counts as inactive or inconclusive;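 further: plate controls were uninhibited enzyme for no effect and no-enzyme basal signal for full effect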)
In short: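 Enzyme 2 nM + cpd (0.7 nM–77 uM titration) + 4-MU-alpha-Gal 80 uM, pH 5.9 citrate/Tween-20, RT 20 min, NaOH/glycine stop pH 10, fluor 365/440. Normalized to no-enzyme and full-activity controls; Hill-fit AC50.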

Sequence of Glucocorticoid receptor (Homo sapiens) (P04150 whole entry, looked up): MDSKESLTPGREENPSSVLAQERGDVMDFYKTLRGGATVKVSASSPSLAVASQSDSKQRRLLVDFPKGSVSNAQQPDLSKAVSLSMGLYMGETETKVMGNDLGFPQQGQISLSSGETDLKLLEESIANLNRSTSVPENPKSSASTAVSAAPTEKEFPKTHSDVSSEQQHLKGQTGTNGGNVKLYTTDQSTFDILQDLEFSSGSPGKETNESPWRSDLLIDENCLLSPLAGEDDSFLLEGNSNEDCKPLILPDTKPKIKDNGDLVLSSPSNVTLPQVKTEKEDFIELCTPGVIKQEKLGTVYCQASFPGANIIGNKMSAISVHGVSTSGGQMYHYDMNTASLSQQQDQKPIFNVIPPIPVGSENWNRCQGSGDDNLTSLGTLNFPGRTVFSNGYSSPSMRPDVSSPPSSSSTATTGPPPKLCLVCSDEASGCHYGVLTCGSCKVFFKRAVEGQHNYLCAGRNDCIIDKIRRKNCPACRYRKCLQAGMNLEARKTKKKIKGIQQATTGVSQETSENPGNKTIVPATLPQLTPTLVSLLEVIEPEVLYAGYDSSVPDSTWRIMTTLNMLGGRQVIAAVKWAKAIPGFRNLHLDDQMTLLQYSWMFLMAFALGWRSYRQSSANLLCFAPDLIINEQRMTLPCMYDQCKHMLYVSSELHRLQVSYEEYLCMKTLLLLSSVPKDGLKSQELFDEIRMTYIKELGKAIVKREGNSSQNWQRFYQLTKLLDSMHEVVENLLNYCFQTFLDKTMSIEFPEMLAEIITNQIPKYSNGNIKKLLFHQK
Sequence of Alpha-galactosidase (Coffea arabica) (Q42656 whole entry, looked up): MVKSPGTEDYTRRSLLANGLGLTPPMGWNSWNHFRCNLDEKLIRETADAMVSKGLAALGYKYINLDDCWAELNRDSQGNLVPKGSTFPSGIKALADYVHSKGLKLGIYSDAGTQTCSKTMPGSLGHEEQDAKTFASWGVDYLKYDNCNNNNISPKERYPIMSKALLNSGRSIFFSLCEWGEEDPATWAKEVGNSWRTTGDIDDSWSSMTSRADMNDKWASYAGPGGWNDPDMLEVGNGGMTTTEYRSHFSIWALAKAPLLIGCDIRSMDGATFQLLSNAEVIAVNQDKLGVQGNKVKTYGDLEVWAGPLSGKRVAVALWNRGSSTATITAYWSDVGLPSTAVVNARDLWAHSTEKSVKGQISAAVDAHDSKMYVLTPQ
Sequence of Alpha-galactosidase A (Homo sapiens) (P06280 whole entry, looked up): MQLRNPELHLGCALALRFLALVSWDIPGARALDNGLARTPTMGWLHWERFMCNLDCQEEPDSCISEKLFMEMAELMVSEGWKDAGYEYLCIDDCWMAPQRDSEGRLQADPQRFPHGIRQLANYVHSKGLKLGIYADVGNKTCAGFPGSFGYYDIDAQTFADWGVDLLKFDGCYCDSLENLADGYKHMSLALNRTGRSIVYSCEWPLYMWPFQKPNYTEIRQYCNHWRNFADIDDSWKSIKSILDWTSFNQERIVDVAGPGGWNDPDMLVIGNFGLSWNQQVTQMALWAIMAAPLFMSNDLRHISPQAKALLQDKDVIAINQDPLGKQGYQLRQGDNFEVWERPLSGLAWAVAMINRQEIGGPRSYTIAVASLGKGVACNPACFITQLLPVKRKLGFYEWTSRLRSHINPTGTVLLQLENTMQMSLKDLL
Sequence of Cytochrome P450 1A2 (Homo sapiens) (P05177 whole entry, looked up): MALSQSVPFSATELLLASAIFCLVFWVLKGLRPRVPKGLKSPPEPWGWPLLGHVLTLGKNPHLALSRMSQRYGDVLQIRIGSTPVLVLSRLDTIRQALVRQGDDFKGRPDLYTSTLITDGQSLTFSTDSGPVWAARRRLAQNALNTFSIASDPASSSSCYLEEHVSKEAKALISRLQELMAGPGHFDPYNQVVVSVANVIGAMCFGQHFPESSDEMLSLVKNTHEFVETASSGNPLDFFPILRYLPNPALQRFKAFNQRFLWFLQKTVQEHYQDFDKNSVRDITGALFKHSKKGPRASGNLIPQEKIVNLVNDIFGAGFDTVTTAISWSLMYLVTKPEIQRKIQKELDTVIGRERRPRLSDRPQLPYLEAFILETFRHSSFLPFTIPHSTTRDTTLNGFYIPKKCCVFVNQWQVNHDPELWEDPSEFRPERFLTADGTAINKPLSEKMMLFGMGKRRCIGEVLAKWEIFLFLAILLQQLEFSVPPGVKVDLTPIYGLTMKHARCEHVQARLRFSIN
Sequence of 3',5'-cyclic-AMP phosphodiesterase 4B (Homo sapiens) (Q07343 whole entry, looked up): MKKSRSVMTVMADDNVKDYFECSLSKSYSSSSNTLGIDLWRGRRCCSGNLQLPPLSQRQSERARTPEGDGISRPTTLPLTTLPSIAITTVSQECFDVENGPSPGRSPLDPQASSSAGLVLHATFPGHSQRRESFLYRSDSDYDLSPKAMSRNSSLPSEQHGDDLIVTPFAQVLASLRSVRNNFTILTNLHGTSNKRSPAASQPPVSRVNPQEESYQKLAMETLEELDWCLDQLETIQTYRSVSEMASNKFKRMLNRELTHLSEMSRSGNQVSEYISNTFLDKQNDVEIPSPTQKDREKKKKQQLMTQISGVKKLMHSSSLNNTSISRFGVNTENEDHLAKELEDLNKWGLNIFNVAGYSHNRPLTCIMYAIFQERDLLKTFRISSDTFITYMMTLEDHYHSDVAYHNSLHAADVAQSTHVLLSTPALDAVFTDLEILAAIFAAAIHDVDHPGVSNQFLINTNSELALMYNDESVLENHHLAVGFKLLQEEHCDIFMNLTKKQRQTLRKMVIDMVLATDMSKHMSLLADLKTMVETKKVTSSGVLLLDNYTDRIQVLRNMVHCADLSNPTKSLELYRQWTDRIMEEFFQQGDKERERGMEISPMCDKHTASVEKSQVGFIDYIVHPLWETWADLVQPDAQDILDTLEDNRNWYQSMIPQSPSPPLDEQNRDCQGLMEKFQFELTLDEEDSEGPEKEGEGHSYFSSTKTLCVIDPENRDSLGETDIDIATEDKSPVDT
Sequence of Pyruvate kinase (Leishmania mexicana) (Q27686 2-499 E452W): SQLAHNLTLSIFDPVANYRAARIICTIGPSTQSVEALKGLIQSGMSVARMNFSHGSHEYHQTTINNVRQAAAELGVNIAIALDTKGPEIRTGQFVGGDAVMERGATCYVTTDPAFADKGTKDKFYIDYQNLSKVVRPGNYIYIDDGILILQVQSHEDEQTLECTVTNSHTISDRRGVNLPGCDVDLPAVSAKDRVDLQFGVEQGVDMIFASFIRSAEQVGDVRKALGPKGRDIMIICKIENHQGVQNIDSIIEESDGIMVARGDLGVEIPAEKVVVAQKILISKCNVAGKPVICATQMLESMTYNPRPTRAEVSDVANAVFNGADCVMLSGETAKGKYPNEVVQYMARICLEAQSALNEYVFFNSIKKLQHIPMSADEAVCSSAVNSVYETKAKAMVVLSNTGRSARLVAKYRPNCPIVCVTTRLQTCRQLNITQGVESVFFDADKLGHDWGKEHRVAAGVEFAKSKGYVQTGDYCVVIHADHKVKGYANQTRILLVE
Sequence of Pyruvate kinase PKM (Homo sapiens) (P14618 whole entry, looked up): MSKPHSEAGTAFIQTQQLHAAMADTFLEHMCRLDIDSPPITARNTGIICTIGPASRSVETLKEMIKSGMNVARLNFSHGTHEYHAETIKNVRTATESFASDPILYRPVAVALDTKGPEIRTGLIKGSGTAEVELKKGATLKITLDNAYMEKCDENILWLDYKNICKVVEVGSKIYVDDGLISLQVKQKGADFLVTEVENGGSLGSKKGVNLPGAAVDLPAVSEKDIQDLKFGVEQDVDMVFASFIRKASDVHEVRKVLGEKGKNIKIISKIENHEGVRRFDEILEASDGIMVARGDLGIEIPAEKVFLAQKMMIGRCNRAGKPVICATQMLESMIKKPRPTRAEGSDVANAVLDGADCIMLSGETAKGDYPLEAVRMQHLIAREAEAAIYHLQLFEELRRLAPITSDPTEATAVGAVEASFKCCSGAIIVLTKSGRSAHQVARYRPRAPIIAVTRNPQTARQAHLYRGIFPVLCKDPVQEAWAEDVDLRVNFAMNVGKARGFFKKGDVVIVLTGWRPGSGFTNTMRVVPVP

CC(C)OC(=O)c1c(N)n(Cc2ccco2)c2nc3ccccc3nc12
inactive: activity change, negative = inhibition [1] -15.7% | activity change, negative = inhibition [2] 17.6% | outcome [3] | Potency [4] > 20.6 µM

COc1ccc(C(=O)CN2CCOCC2)cc1F
inactive: activity change, negative = inhibition [1] 1.47% | activity change, negative = inhibition [2] 3.56% | outcome [3] | Potency [4] > 20.6 µM

CCCC12CN3CN(C1)CC(CCC)(C3)C2O (stereo not drawn)
inactive: activity change, negative = inhibition [1] 21.7% | activity change, negative = inhibition [2] -5.01% | outcome [3] | Potency [4] > 20.6 µM

COCCOC(=O)c1c(N)n(Cc2ccco2)c2nc3ccccc3nc12
inactive: activity change, negative = inhibition [1] -12.5% | activity change, negative = inhibition [2] 16.1% | outcome [3] | Potency [4] > 20.6 µM

CC(C)(C)OC(=O)c1c(N)n(Cc2ccco2)c2nc3ccccc3nc12
inactive: activity change, negative = inhibition [1] -26.4% | activity change, negative = inhibition [2] 5.75% | outcome [3] | Potency [4] > 20.6 µM

O=c1[nH]c(=O)n(Cc2ccco2)c(O)c1C=NCCN1CCOCC1
inactive: activity change, negative = inhibition [1] 12.8% | activity change, negative = inhibition [2] -0.917% | outcome [3] | Potency [4] > 20.6 µM

CC(C)Cc1[nH]c(=O)c(C#N)c2c1CCC2
inactive: activity change, negative = inhibition [1] 8.3% | activity change, negative = inhibition [2] 18.5% | outcome [3] | Potency [4] > 20.6 µM

CCCN(CC#CCO)CCC
inactive: activity change, negative = inhibition [1] -3.1% | activity change, negative = inhibition [2] 3.75% | outcome [3] | Potency [4] > 20.6 µM

CC(=O)[C@@]1(O)CC[C@H]2[C@@H]3CC=C4C[C@@H](O)CC[C@]4(C)[C@H]3CC[C@@]21C
inactive: activity change, negative = inhibition [1] 0.531% | activity change, negative = inhibition [2] 10.8% | outcome [3] | Potency [4] > 20.6 µM

CCOC(=O)[C@]1(C#N)[C@@H]2C=CC(C(C)=O)=CN2[C@@H](C(N)=O)[C@@H]1c1ccsc1
inactive: activity change, negative = inhibition [1] -0.365% | activity change, negative = inhibition [2] -15.2% | outcome [3] | Potency [4] > 20.6 µM

CC[C@H](CO)NC(=O)[C@@H]1C=C2c3cccc4c3c(cn4C)C[C@@H]2N(C)C1
inactive: activity change, negative = inhibition [1] -3.22% [at 38 µM] | Potency [5] | activity change, negative = inhibition [2] -10.9% [at 38 µM] | outcome [6] | outcome [7] | Potency [8] | outcome [9] | Potency [10] | outcome [11] | outcome [12] | outcome [13] | outcome [14] | outcome [15]

O=c1[nH]c(=O)n(-c2cccc3ccccc23)c(O)c1C=NCCCn1ccnc1
inactive: activity change, negative = inhibition [1] 14.5% | activity change, negative = inhibition [2] -7.5% | outcome [3] | Potency [4] > 20.6 µM

COc1ccc(C2SCC(=O)Nc3c2c(=O)[nH]n3C2CCCCCC2)cc1 (stereo not drawn)
inactive: activity change, negative = inhibition [1] -18.2% | activity change, negative = inhibition [2] 1.93% | outcome [3] | Potency [4] > 20.6 µM

CCCCCCn1c(O)c(C=NCCN2CCCCC2)c(=O)[nH]c1=O
inactive: activity change, negative = inhibition [1] 10.2% | activity change, negative = inhibition [2] 4.87% | outcome [3] | Potency [4] > 20.6 µM

CCCc1nc2ccccc2c(=O)n1-c1ccccc1OC
inactive: activity change, negative = inhibition [1] -13.4% | activity change, negative = inhibition [2] 1.18% | outcome [3] | Potency [4] > 20.6 µM

COc1cccc(-n2c(C)nc3ccccc3c2=O)c1
inactive: activity change, negative = inhibition [1] 10.2% | activity change, negative = inhibition [2] 3.48% | outcome [3] | Potency [4] > 20.6 µM
